Screening results as filed in PubChem.
Sampled rows, rich in hits. Any-hit rate of the full collection: about 2.8%.
SENP8 block-1 = blocks human SENP8 cleavage of Nedd8 substrate; Q96LD8; recombinant SENP8, Nedd8 substrate fluorescence; inhibition, % at 20 µM; 360,000 compounds, 0.64% hits; AID 602440; in the data active means inhibition mostly above about 40%, no sharp cut-off; inactive means mostly below about 27%
Target sequence (Q96LD8 whole entry, looked up): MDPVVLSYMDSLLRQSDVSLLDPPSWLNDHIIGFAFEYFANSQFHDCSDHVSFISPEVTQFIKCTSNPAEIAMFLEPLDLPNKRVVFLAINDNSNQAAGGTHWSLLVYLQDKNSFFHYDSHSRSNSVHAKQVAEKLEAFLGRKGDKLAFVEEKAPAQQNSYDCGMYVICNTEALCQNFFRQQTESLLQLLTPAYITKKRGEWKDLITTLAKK
SENP7 block = blocks the human protease SENP7; recombinant SENP7, Z-RLRGG-aminoluciferin luminescence, 40 min; inhibition, % at 5 µM; 330,000 compounds, 1.5% hits;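 active means inhibition above about 50% at the single test dose, limit read from the data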
SENP6 block = blocks the human protease SENP6 | 330,000 compounds, 1.8% hits | inhibition, % at 10 µM | Recombinant SENP6 catalytic domain, aminoluciferin luminescence;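 active means inhibition above about 50% at the single tested dose, limit read from the data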
SENP8 block-2 = SENP8 protease inhibition; Q96LD8; purified SENP8, Z-RLRGG-aminoluciferin cleavage, luminescence; inhibition, % at 10 µM; 330,000 compounds, 1.2% hits; AID 2540; in the data active means inhibition above about 50%
HSP90 inh = inhibitors of HSP90 luciferase refolding in rabbit reticulocyte lysate. inhibition, % at 5.6 µM. 290,000 compounds, 0.91% hits. luciferase refolding luminescence, 3 h. AID 1789;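 active means inhibition above the screen-wide mean plus 3 SD, computed separately per campaign, cut at about 16% in these data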;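 further: inhibitors lower the luminescence because luciferase stays unfolded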
SENP8 confirm = confirmation of human SENP8 protease inhibitors; Recombinant SENP8, Z-RLRGG-aminoluciferin luminescence, 60 min; shares compounds with SENP7 block; AID 488912; 6,200 compounds, 40% hits; inhibition, % at 12.5 µM;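 active means mean inhibition across replicates above about 50%, limit read from the data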
SENP6 conf = confirmation of human SENP6 protease inhibitors. recombinant SENP6, Z-RLRGG-aminoluciferin luminescence. AID 488915. shares compounds with SENP7 block. inhibition, % at 12.5 µM. 6,200 compounds, 58% hits
SENP7 confirm = human SENP7 inhibition, confirmed; shares compounds with SENP7 block; inhibition, % at 12.5 µM; 6,200 compounds, 69% hits; recombinant SENP7, Z-RLRGG-aminoluciferin luminescence, 40 min
Casp3 select = inhibits human caspase-3 in SENP selectivity test | shares compounds with SENP7 block | purified caspase-3, Z-DEVD-aminoluciferin luminescence, 60 min | inhibition, % at 12.5 µM | 6,200 compounds, 60% hits;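 active means mean inhibition above about 50%, limit read from the data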
Target sequence (P42574 28-227 limits assumed): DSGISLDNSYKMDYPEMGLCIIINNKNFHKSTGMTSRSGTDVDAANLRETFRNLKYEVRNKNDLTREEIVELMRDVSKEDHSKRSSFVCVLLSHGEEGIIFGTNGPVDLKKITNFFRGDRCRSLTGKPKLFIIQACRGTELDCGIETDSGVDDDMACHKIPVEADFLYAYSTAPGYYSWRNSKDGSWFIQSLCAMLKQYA
SENP luc ctr = luminescence interference (SENP counter-screen). Pre-incubated SENP8/Z-RLRGG-aminoluciferin, luciferase luminescence interference. shares compounds with SENP7 block. inhibition, % at 12.5 µM. 6,200 compounds, 39% hits;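 active means mean inhibition above about 50% when retested at one dose, limit read from the data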
Large screens that a line does not name were inactive (follow-up assays come after a bar, where shown).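 How the source made its calls, unless noted: active means mean inhibition above about 50% in the one-dose retest (limit read from the data); inactive means the rest.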

Nc1[nH]n(-c2c(Cl)cc(Cl)cc2Cl)c(=O)c1N=Nc1ccc(S(=O)(=O)Nc2ncccn2)cc1	none (no result: HSP90 inh)
CCCN1C(=O)C2(OCCO2)c2cc(Cl)ccc21	none
Fc1ccc(NC(=S)N2N=CCC2c2ccccc2)cc1 (stereo not given)	SENP6 block 58 | SENP8 confirm inactive | SENP6 conf inactive | SENP7 confirm 66 | Casp3 select inactive | SENP luc ctr inactive
COCCCC1CCN(Cc2nc(-c3ccccc3)no2)CC1	none
Cc1ccnc(NC(=O)c2ccc(Br)s2)c1	SENP7 block 92, SENP6 block 88, SENP8 block-2 82 | SENP8 confirm 86 | SENP6 conf 87 | SENP7 confirm 98 | Casp3 select 91 | SENP luc ctr 88
CC(=O)/C(=C/N(C)C)C(=O)Nc1ccc(Cl)cc1Cl	SENP8 block-2 78 | SENP8 confirm 70 | SENP6 conf 66 | SENP7 confirm 92 | Casp3 select 81 | SENP luc ctr 77
Cc1nn(-c2ccccc2)c(Cl)c1C1C(C#N)=C(N)Oc2c1c(C)nn2-c1ccccc1 (stereo not given)	none
O=C(Cc1cccc2ccccc12)N/N=C/c1ccc(OC(=O)/C=C/c2ccco2)cc1	none
CC(=O)c1ccc(N=Nc2ccc(N)cc2)cc1	SENP8 block-1 46, SENP7 block 78, SENP6 block 75 | SENP8 confirm 60 | SENP6 conf 62 | SENP7 confirm 88 | Casp3 select 62 | SENP luc ctr inactive
CCCc1nc(SCC(=O)N2CCc3ccccc3C2)c2ccccc2n1	SENP7 block 98.2 | SENP8 confirm inactive | SENP6 conf inactive | SENP7 confirm inactive | Casp3 select inactive | SENP luc ctr inactive
CC(=O)OCCNc1cc(SC(C)C)c2nonc2c1[N+](=O)[O-]	SENP6 block 56.2 | SENP8 confirm inactive | SENP6 conf inactive | SENP7 confirm inactive | Casp3 select inactive | SENP luc ctr inactive
CCN(CC)c1nc(N)c2c(N)nc(OC)cc2c1C#N	SENP6 block 76, SENP8 block-2 51 (no result: HSP90 inh) | SENP8 confirm inactive | SENP6 conf inactive | SENP7 confirm inactive | Casp3 select inactive | SENP luc ctr inactive
CC1CCc2c(sc(NC(=O)c3cccs3)c2C(=O)O)C1 (stereo not given)	SENP6 block 88, SENP8 block-2 76 | SENP8 confirm 86 | SENP6 conf 86 | SENP7 confirm 92 | Casp3 select 66 | SENP luc ctr 86
COc1cc(/C=C2/C(=N)N3C(=NC2=O)SN=C3S(C)(=O)=O)ccc1OS(=O)(=O)c1ccc(C)cc1	none
O=c1c2ccccc2nnn1CSc1ccccc1	SENP7 block 78, SENP6 block 87, SENP8 block-2 75 | SENP8 confirm 81 | SENP6 conf 81 | SENP7 confirm 96 | Casp3 select 88 | SENP luc ctr 85
O=C1C(C2=C(O)c3ccccc3C2=O)=Nc2ccccc21	SENP8 block-1 60, SENP6 block 89, SENP8 block-2 79 | SENP8 confirm inactive | SENP6 conf 95 | SENP7 confirm 100 | Casp3 select 60 | SENP luc ctr inactive
Cc1ccc(CNC(=O)CN(CCc2ccccc2)S(C)(=O)=O)cc1	none
CC(C)Cn1c(N)c(C(=O)NCC2CCCO2)c2nc3ccccc3nc21 (stereo not given)	SENP6 block 76, SENP8 block-2 76 | SENP8 confirm inactive | SENP6 conf inactive | SENP7 confirm inactive | Casp3 select inactive | SENP luc ctr inactive
C=CCn1c(Sc2ncc([N+](=O)[O-])s2)n[nH]c1=O	none
Cc1ccc(-c2cnc(NCc3cc4c(cc3[N+](=O)[O-])OCO4)n2C)cc1C	none
Cc1cccc(N2CCN(C(=O)c3ccccc3OCc3c(C)noc3C)CC2)c1C	none (no result: HSP90 inh)
Oc1ccccc1/C=C/c1noc(-c2ccccc2O)n1	SENP7 block 52 | SENP8 confirm inactive | SENP6 conf inactive | SENP7 confirm 79 | Casp3 select inactive | SENP luc ctr inactive
Clc1ccccc1-c1ncc(-c2ccccc2)o1	SENP7 block 92, SENP6 block 91, SENP8 block-2 88 | SENP8 confirm 79 | SENP6 conf 92 | SENP7 confirm 99 | Casp3 select 79 | SENP luc ctr 84
CCc1ccc(OCC(=O)N/N=C2\CC(=O)c3ccccc32)cc1	SENP8 block-1 41, SENP6 block 53 | SENP8 confirm inactive | SENP6 conf 66 | SENP7 confirm inactive | Casp3 select inactive | SENP luc ctr inactive
CC(=O)c1cc2ccc(O)cc2oc1=O	none
Cc1ccc2nc(NC(=O)COC(=O)c3ccccn3)sc2c1	none
CCOc1ccc(-c2nc3ccccc3c(=O)o2)cc1	SENP7 block 73 | SENP8 confirm inactive | SENP6 conf inactive | SENP7 confirm inactive | Casp3 select inactive | SENP luc ctr inactive
Cc1[nH]n(-c2ccc([N+](=O)[O-])cc2)c(=O)c1C=NCCN1CCN(C(=O)c2ccccc2)CC1	SENP7 block 90, SENP6 block 88, SENP8 block-2 70 | SENP8 confirm inactive | SENP6 conf inactive | SENP7 confirm inactive | Casp3 select 67 | SENP luc ctr 59
Nc1cc(-c2ccc(Cl)cc2)nn1-c1ccccc1	SENP7 block 63 | SENP8 confirm inactive | SENP6 conf inactive | SENP7 confirm 80 | Casp3 select 53 | SENP luc ctr 71
COc1ccc(CN(C)C(=O)c2cccc(S(=O)(=O)NCc3ccccc3)c2)cc1F	none (no result: SENP7 block, SENP6 block, SENP8 block-2, HSP90 inh)
CC(C)NC(=O)C1(C)CCCN1C/C=C/c1ccccc1 (stereo not given)	none (no result: SENP7 block, SENP6 block, SENP8 block-2, HSP90 inh)
CCOc1ccccc1NC(=O)Nc1ccc2c(c1)CCC2	SENP7 block 52.9, SENP6 block 69.5 | SENP8 confirm 53.4 | SENP6 conf 68.0 | SENP7 confirm 87.0 | Casp3 select inactive | SENP luc ctr inactive
CCCC[n+]1ccn(-c2nc3ccccc3nc2[N-]S(=O)(=O)c2ccccc2)c1	none
Cc1ccc(C(=O)N2CCN(Cc3ccccc3)CC2)o1	none
CCCn1c(=O)c(C(=O)NCc2ccccc2OC)c(O)c2ccccc21	SENP6 block 88 | SENP8 confirm inactive | SENP6 conf inactive | SENP7 confirm inactive | Casp3 select inactive | SENP luc ctr inactive
Cc1ccc(S(=O)(=O)NC(=O)N2CCC(C)CC2)cc1	none (no result: SENP8 block-1, SENP7 block, SENP6 block, SENP8 block-2)
